# Assay results as given in ChEMBL document CHEMBL2218924, “A broad activity screen in support of a chemogenomic map for kinase signalling research and drug discovery” (Biochem J, 2013).
# How the values were obtained:
# [1] = molecular target: T1, Serine/threonine-protein kinase Nek2 (Homo sapiens) (UniProt P51955); conditions: at 1 µM
# T1 sequence (whole entry): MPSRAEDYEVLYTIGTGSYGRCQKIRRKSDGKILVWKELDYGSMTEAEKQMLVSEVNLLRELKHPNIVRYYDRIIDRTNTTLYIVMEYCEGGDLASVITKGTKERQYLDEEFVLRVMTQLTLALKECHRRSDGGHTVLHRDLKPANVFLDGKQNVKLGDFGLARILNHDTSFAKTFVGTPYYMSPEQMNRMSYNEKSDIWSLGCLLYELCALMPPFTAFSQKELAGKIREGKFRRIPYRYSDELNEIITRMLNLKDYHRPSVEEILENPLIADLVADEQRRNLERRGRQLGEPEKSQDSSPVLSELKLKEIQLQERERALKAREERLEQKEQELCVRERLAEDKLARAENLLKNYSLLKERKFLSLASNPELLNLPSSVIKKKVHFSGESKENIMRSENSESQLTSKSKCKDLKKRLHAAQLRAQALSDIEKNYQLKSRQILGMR
# [2] = molecular target: T1, Serine/threonine-protein kinase Nek2 (Homo sapiens); conditions: at 10 µM
# [3] = molecular target: T2, Serine/threonine-protein kinase Nek3 (Homo sapiens) (UniProt P51956); conditions: at 1 µM
# T2 sequence (whole entry): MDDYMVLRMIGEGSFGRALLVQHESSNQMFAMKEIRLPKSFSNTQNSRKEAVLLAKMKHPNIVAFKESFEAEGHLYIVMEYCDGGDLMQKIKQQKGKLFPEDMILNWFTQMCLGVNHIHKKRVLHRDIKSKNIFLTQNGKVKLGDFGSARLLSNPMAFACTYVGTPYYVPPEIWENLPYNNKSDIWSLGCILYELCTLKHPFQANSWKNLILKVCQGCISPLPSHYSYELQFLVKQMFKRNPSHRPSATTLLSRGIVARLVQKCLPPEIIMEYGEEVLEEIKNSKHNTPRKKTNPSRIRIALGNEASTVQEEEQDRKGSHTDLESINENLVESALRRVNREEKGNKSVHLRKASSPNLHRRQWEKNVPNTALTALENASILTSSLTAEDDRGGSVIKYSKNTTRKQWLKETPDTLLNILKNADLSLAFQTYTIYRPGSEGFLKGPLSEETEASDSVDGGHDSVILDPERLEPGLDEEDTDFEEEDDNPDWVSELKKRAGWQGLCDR
# [4] = molecular target: T2, Serine/threonine-protein kinase Nek3 (Homo sapiens); conditions: at 10 µM
# [5] = molecular target: Serine/threonine-protein kinase tousled-like 2 (Homo sapiens) (UniProt Q86UE8); conditions: at 1 µM
# [6] = molecular target: Serine/threonine-protein kinase tousled-like 2 (Homo sapiens) (UniProt Q86UE8); conditions: at 10 µM
# [7] = molecular target: T3, Testis-specific serine/threonine-protein kinase 1 (Homo sapiens) (UniProt Q9BXA7); conditions: at 1 µM
# T3 sequence (whole entry): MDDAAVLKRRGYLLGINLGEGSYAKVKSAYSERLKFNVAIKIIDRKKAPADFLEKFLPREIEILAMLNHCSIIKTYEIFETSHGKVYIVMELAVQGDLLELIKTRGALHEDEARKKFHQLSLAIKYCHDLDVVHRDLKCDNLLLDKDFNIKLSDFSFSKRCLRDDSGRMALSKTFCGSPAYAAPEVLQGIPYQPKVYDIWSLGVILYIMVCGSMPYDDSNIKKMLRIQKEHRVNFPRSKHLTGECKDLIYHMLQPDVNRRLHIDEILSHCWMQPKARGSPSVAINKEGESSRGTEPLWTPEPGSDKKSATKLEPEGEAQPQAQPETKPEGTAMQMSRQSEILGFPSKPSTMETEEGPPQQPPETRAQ
# [8] = molecular target: T3, Testis-specific serine/threonine-protein kinase 1 (Homo sapiens); conditions: at 10 µM
# [9] = molecular target: T4, Testis-specific serine/threonine-protein kinase 2 (Homo sapiens) (UniProt Q96PF2); conditions: at 1 µM
# T4 sequence (whole entry): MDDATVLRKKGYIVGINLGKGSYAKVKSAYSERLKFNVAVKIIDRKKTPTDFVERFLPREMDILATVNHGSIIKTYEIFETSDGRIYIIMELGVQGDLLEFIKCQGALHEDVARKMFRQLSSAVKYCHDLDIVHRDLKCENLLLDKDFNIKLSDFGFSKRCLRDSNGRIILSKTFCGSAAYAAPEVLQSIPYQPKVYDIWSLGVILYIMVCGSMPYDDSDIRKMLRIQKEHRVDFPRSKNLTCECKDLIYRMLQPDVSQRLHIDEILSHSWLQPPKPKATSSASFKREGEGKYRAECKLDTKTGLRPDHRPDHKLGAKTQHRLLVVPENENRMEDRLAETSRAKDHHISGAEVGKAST
# [10] = molecular target: T4, Testis-specific serine/threonine-protein kinase 2 (Homo sapiens); conditions: at 10 µM
# Sequence of Serine/threonine-protein kinase tousled-like 2 (Homo sapiens) (Q86UE8 whole entry, looked up): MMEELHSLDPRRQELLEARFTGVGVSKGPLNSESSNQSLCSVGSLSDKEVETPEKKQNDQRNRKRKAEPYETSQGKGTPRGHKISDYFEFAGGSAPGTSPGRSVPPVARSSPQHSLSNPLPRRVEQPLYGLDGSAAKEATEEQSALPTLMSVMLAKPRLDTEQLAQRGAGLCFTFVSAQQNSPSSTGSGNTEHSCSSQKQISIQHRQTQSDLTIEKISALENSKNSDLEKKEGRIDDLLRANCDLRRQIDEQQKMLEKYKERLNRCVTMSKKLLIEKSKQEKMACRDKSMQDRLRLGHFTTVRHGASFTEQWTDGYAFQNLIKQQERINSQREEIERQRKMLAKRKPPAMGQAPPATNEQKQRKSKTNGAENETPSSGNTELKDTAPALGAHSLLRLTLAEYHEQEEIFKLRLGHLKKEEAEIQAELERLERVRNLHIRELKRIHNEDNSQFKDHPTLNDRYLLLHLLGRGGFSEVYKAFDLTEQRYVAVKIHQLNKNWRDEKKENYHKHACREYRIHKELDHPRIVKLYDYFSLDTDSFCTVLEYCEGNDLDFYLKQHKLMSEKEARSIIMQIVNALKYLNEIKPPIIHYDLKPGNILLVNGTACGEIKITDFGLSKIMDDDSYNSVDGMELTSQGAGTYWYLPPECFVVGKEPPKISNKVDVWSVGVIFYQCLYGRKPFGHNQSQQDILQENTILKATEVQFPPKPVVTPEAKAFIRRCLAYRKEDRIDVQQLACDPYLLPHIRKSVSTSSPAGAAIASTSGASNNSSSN
compound,measurement,setting,value
CC(C)[C@H](CO)Nc1nc(Nc2cccc(Cl)c2)c2ncn(C(C)C)c2n1,residual activity,[1],90%
same,residual activity,[2],53%
same,residual activity,[3],84%
same,residual activity,[4],89%
same,residual activity,[5],100%
same,residual activity,[6],81%
same,residual activity,[7],97%
same,residual activity,[8],72%
same,residual activity,[9],94%
same,residual activity,[10],79%
c1cc(-c2cnn3cc(-c4ccc(OCCN5CCCCC5)cc4)cnc23)ccn1,residual activity,[2],86%
same,residual activity,[6],74%
same,residual activity,[7],76%
same,residual activity,[8],45%
O=C1NC(=O)c2c1c1c3ccccc3n3c1c1c2c2ccccc2n1C1CCC3O1,residual activity,[5],62%
same,residual activity,[6],68%
same,residual activity,[7],92%
same,residual activity,[8],70%
same,residual activity,[9],82%
same,residual activity,[10],96%
CCN1/C(=C/C(C)=O)Sc2ccc(OC)cc21,residual activity,[9],77%
O=C1Cc2c([nH]c3ccc(Br)cc23)-c2ccccc2N1,residual activity,[9],96%
COc1ccc2c(c[n+](C)c3c4cc5c(cc4ccc23)OCO5)c1OC,residual activity,[1],76%
same,residual activity,[2],68%
same,residual activity,[3],110%
same,residual activity,[4],60%
same,residual activity,[5],95%
same,residual activity,[6],92%
CCn1cnc2c(Nc3cccc(Cl)c3)nc(N[C@@H]3CCCC[C@@H]3N)nc21,residual activity,[1],98%
same,residual activity,[2],55%
same,residual activity,[3],75%
same,residual activity,[4],81%
same,residual activity,[5],31%
same,residual activity,[6],4%
same,residual activity,[7],79%
same,residual activity,[8],40%
same,residual activity,[9],90%
same,residual activity,[10],58%
CC(C)(C)c1cc(C=C(C#N)C#N)cc(Br)c1O,residual activity,[2],101%
same,residual activity,[3],115%
same,residual activity,[4],109%
same,residual activity,[5],112%
same,residual activity,[6],98%
same,residual activity,[7],105%
same,residual activity,[8],101%
same,residual activity,[9],113%
Cn1sc(=O)n(Cc2ccccc2)c1=O,residual activity,[9],88%
CC(C)n1cnc2/c(=N/c3cccc(Cl)c3)nc(NCCO)[nH]c21,residual activity,[9],88%
CC(C)[C@H](CO)Nc1nc(Nc2cc(N)cc(Cl)c2)c2ncn(C(C)C)c2n1,residual activity,[9],91%
O=C1NC(=O)/C(=C/c2ccc3c(c2)OC(F)(F)O3)S1,residual activity,[9],93%
COC(=O)[C@@]1(O)C[C@H]2O[C@]1(C)n1c3ccccc3c3c4c(c5c6ccccc6n2c5c31)C(=O)NC4,residual activity,[1],75%
same,residual activity,[2],29%
same,residual activity,[3],65%
same,residual activity,[4],53%
same,residual activity,[5],1%
same,residual activity,[6],0%
same,residual activity,[7],-1%
same,residual activity,[8],0%
same,residual activity,[9],8%
same,residual activity,[10],0%
COc1cccc(-c2cc(=O)c3ccccc3o2)c1N,residual activity,[9],89%
Nc1ccc2ncnc(NCCc3ccc(Oc4ccccc4)cc3)c2c1,residual activity,[9],106%
N/C(=N\[N+](=O)[O-])N/N=C\c1ccc(-c2cccc([N+](=O)[O-])c2)o1,residual activity,[3],74%
same,residual activity,[4],93%
same,residual activity,[5],95%
same,residual activity,[6],90%
same,residual activity,[9],91%
same,residual activity,[10],80%
CN[C@@H]1C[C@H]2O[C@@](C)([C@@H]1OC)n1c3ccccc3c3c4c(c5c6ccccc6n2c5c31)C(=O)NC4,residual activity,[3],105%
same,residual activity,[4],67%
same,residual activity,[5],1%
same,residual activity,[6],1%
N#C/C(=C1/Nc2ccccc2S1)c1ccnc(NCCc2cccnc2)n1,residual activity,[9],82%
CCN(CC)CCCCN1c2ccccc2Oc2ccc(Cl)cc21,residual activity,[9],109%
Cc1cncc2cccc(S(=O)(=O)N3CCCN(C(=O)CN)C[C@H]3C)c12,residual activity,[9],80%
COc1cc2ncnc(Nc3ccc(Oc4ccccc4)cc3)c2cc1OC,residual activity,[9],97%
c1ccc(-c2n[nH]cc2-c2ccnc3ccccc23)nc1,residual activity,[9],96%
O=[N+]([O-])c1ccc(-c2nc(-c3ccc(F)cc3)c(-c3ccncc3)[nH]2)cc1,residual activity,[9],100%
COc1ccc2c(c1)/C(=C/c1cnc[nH]1)C(=O)N2,residual activity,[5],63%
same,residual activity,[6],11%
O=C1Nc2ccc(Cl)cc2/C1=C/c1cc(Cl)c(O)c(Cl)c1,residual activity,[9],76%
O=c1c2ccccc2[nH]c(=S)n1CCN1CCC(=C(c2ccc(F)cc2)c2ccc(F)cc2)CC1,residual activity,[9],96%
COc1cc(OC)c(/C=C2\C(=O)Nc3ccccc32)c(OC)c1,residual activity,[1],90%
same,residual activity,[2],91%
same,residual activity,[3],80%
same,residual activity,[4],96%
same,residual activity,[5],91%
same,residual activity,[6],85%
same,residual activity,[7],92%
same,residual activity,[8],91%
same,residual activity,[9],102%
same,residual activity,[10],99%
Nc1nc(Nc2ccc(S(N)(=O)=O)cc2)nn1C(=S)Nc1c(F)cccc1F,residual activity,[9],61%
CCN(CC)C(=O)c1ccc(Nc2nc(OCC3CCCCC3)c3nc[nH]c3n2)cc1,residual activity,[9],62%
